In PubChem BioAssay AID651638 (Johns Hopkins Ion Channel Center, 2012):
Out of some 2,400 compounds screened, about 2,400 (100%) were called active.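 How the source made its calls: active means ratio percent of control, averaged over triplicates, above buffer control mean plus 5 SD (cut at about 64% in these data); inactive means the rest.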 So high a share suggests a set chosen from earlier hits. A selection follows.

Molecular target: Potassium channel subfamily K member 3 (Homo sapiens) (UniProt O14649)
Assay: TASK1 potassium channel blockade, triplicate retest – CHO cells, FluxOR thallium flux, confirmation (AID 651638);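 further: ratio is the fluorescence rise from min to max over baseline after thallium stimulus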
Settings: CHO-KCNK3 thallium flux, FluxOR fluorescence, at 10 µM, hits give high values

Sequence of Potassium channel subfamily K member 3 (Homo sapiens) (O14649 whole entry, looked up): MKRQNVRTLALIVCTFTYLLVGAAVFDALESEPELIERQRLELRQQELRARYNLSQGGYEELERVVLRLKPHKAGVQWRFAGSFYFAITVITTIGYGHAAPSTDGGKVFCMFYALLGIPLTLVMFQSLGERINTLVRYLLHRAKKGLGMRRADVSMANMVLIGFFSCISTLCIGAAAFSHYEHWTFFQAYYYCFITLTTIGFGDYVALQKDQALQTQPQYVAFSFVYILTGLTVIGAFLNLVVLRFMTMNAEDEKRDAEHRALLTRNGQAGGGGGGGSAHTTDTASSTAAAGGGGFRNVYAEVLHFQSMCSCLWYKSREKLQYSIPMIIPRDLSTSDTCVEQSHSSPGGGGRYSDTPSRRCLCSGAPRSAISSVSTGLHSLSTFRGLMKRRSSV

Row | Compound | ratio percent of control
1 | CCOC(=O)C1SC2(C(F)(F)C(F)F)CC1(O)c1c(c(OC)c3occc3c1OC)O2 (stereo not drawn) | 112% [0% buffer, 100% carvedilol maximal block] (active)
2 | CCCCCCN=C(CC)c1c(O)n(CCCC)c(=O)[nH]c1=O | 129% (active)
3 | COc1ccccc1C1=NCc2nnc(CSC)n2-c2ccc(Cl)cc21 | 54.7% (active)
